We go through 26 compounds from PubChem BioAssay AID588674 (Broad Institute, 2011).

Screen size: about 360,000 compounds; about 1,800 (0.5%) were called active. This is one part of a sample in which actives are shown more often than they occur. A number with no mark means an inactive call.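 How the source made its calls: active means mean inhibition of at least 75% with every replicate also reaching 75%; inconclusive means mean inhibition at least 75% but some replicate below; inactive means mean inhibition below 75%.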

This test is described as follows: Shn3 3'UTR reporter decrease in osteoblasts – cell-based, Clone20 osteoblasts, firefly luciferase, set 2, Schnurri-3 inhibitor project, primary screen (AID 588674).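 Further: 0% = median of neutral control wells and 100% = pilot-screen positive control compound.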 To be noted: Clone20 osteoblast Shn3 3'UTR firefly luciferase, 24 h; at 12.5 µM; active compounds read high.
The term inhibition denotes the change of the read-out against control, counted positive when it falls. With `O=C(CNCc1ccc(Cl)cc1)Nc1cccc(C(=O)O)c1`, the inhibition was -8.08%. In the case of `COc1ccc(CC(N)c2csc(NC(=O)Nc3ccc(C(C)C)cc3)n2)cc1` (stereo unspecified), the inhibition is 96.6% (active).

For `CC1(C(=O)NS(=O)(=O)c2cccc(OC(F)F)c2)CCN1C(=O)C1CC1` (stereo unspecified), the inhibition is -7.16%. The result for `COc1cc(NC(=O)C2=C(C)OCCS2)c(Cl)cc1C(=O)NCCCN1CCCC(C)C1` (stereo unspecified) reads -6.28%; that for `O=C(CCCCCn1c(=S)[nH]c2cc3c(cc2c1=O)OCO3)N1CCN(c2ccc(F)cc2)CC1`, 8.75%; that for `CC12CCC(=O)C=C1CCC1C2C(O)CC2(C)C1CCC2(O)C(O)CO` (stereo unspecified), 4.53%. As for `CCCCCCNC(=O)O[C@H]1CN(C(=O)OC(C)C)N(C(=O)OC(C)C)[C@@H]2CN(S(=O)(=O)c3ccc(C)cc3)C[C@]12O`, the inhibition is -14.9%. As for `O=C(CCNS(=O)(=O)c1cccs1)N1CCN(c2ccc(F)cc2)CC1`, the inhibition is -1.48%. The result for `CCn1nc(C)c(CNC(=O)C2CCC(=O)N(Cc3cccc(F)c3)C2)c1C` (stereo unspecified) reads -6.25%; that for `NC1=CC(=O)C(=O)c2cccnc21`, 96.6% (active); that for `Cc1cc(C)n(CCC(=O)N2CCN(S(=O)(=O)c3ccc(C)c(C)c3)CC2)n1`, -21.5%.

As to `CCOc1ccc(C(CCc2ccccc2)NC(=O)c2ccc(OC)c(OC)c2)cc1OCC` (stereo unspecified), the inhibition is 20%.

Consider `NC(=O)C1CCN(Cc2nc3c(Br)cc(Br)cc3c(=O)[nH]2)CC1`, for which the inhibition was 9.29%. With `CCOC(=O)c1c(C)[nH]c(C(=O)OCC(=O)c2ccc(OC)cc2OC)c1C`, the inhibition is -19.1%. Turning to `CC(c1ccco1)N(C(=O)c1ccc(S(=O)(=O)N2CCCCC2)cc1)c1ccccn1` (stereo unspecified), the inhibition was 13.4%. Next, `O=C(CCl)Nc1ccc(Sc2ccc(NC(=O)CCl)cc2)cc1`: 96.4% (active); `CC1=NNC(=O)C1CCC(=O)N/N=C\c1cccc(Cl)c1` (stereo unspecified): -5.12%; `COc1ccc2c(c1OC)C(=O)OC2Nc1nc(-c2ccccc2)cs1` (stereo unspecified): 89.4% (active). Next, `COc1ccc(-n2c(C)nn(CC3CC3)c2=O)cc1`: 0.917%. For the compound `O=C(NCCSCc1ccccc1)c1ccc(Cl)c(S(=O)(=O)N2CCOCC2)c1`, the inhibition was 10.8%. Next, `O=C(COc1ccc(-n2cnnn2)cc1)Nc1ccccc1Cl`: 1.66%; `COc1ccc(Cc2nnc(N/N=C/c3ccccc3O)[nH]c2=O)cc1OC`: 91.1% (active); `CC(=O)N1CCCc2cc(S(=O)(=O)CCC(=O)N3CCN(c4ccccc4)CC3)ccc21`: -3.7%. The result for `COc1ccc(CNc2nccs2)cc1` reads -11%; that for `Cc1cccc(C)c1NC(=O)CN1CCN(c2ccc(F)cc2)CC1`, -13.2%; that for `Cc1ccc(-n2c(SCC(=O)N/N=C/C=C/c3ccccc3[N+](=O)[O-])nc3ccccc3c2=O)cc1`, 1.32%.
